Measured values from PubChem BioAssay (NCI).
About 83,000 compounds went through this panel and 20% of them were active in at least one assay; those are over-represented in the sample as a whole.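 A percent growth of 40 corresponds to 60% growth inhibition; 0 means no net growth; -100 means all cells died. Active threshold: below 10.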 A number with no mark means an inactive call. The source made the active and inactive calls.

Legend:
Assay in all cases: NCI-60 one-dose screen, 48 h (100 = growth as untreated, 0 = no growth, -100 = all killed)
[1] = tested on: HCT-15 colon; details: 10 µM unless noted
[2] = tested on: HT29 colon; details: 10 µM unless noted
[3] = tested on: SNB-75 CNS; details: 10 µM unless noted
[4] = tested on: SNB-19 CNS; details: 10 µM unless noted
[5] = tested on: U251 CNS; details: 10 µM unless noted
[6] = tested on: PC-3 prostate; details: 10 µM unless noted
[7] = tested on: SK-MEL-5 melanoma; details: 10 µM unless noted
[8] = tested on: UACC-62 melanoma; details: 10 µM unless noted
[9] = tested on: LOX IMVI melanoma; details: 10 µM unless noted
[10] = tested on: SK-MEL-28 melanoma; details: 10 µM unless noted
[11] = tested on: SK-MEL-2 melanoma; details: 10 µM unless noted
[12] = tested on: EKVX NSCLC; details: 10 µM
[13] = tested on: SN12C renal; details: 10 µM unless noted
[14] = tested on: UO-31 renal; details: 10 µM unless noted
[15] = tested on: TK-10 renal; details: 10 µM unless noted
[16] = tested on: ACHN renal; details: 10 µM unless noted
[17] = tested on: A498 renal; details: 10 µM unless noted
[18] = tested on: CCRF-CEM leukemia; details: 10 µM
[19] = tested on: MOLT-4 leukemia; details: 10 µM unless noted

| Structure (SMILES) | growth [1] | growth [2] | growth [3] | growth [4] | growth [5] | growth [6] | growth [7] | growth [8] | growth [9] | growth [10] | growth [11] | growth [12] | growth [13] | growth [14] | growth [15] | growth [16] | growth [17] | growth [18] | growth [19] |
| --- | --- | --- | --- | --- | --- | --- | --- | --- | --- | --- | --- | --- | --- | --- | --- | --- | --- | --- | --- |
| O=C(/C=C1\C(=O)N(Cc2ccc([N+](=O)[O-])cc2)c2ccccc21)c1ccc(OCCN2CCCC2)cc1 | 15.4% | 17.4% | 65.3% | 95.1% | 84.7% | 77% | 88.5% | 85.8% | 16.7% | 104% | 93.7% | 71.5% | 37.3% | 40.8% | 82.8% | 45.7% | 83.1% | 15.2% | 9.27% (active) |
| CCCNC(=O)Oc1ccc(/C(=C(/CC)Cc2ccccc2)c2ccc(OCCN(CC)CC)cc2)cc1 | 7.99% (active) | -14.8% (active) | 63.6% | 87.7% | 45.1% | 60.8% | 39.8% | 91.7% | 63.9% | 92.9% | 101% | 79.3% | 78.6% | 51.5% | 85.8% | 90.1% |  | 57.7% | 46.9% |
| CCCNC(=O)Oc1ccc(/C(=C(/C)Cc2ccc(OC)cc2)c2ccc(OCCN3CCCC3)cc2)cc1 | 16.9% | 0.741% (active) | 48.2% | 78.6% | 48.6% | 56.4% | 11.7% | 52.5% | 48.4% | 55.8% | 98.8% | 70.1% | 71.3% | 50.3% | 83.4% | 78.6% |  | 50.7% | 52.8% |
| Cc1ccc(CC(=O)O)c(C)c1 | 103% | 97.2% | 92.1% | 102% | 99.3% | 98.3% | 106% | 98.8% | 98% | 113% | 95.5% | 109% | 99.4% | 91.4% | 88.3% | 110% |  | 101% | 105% |
| COc1ccc2oc(=O)cc(CN3C(=O)S/C(=C\c4ccc(Cl)cc4)C3=O)c2c1 | 92.3% | 103% | 98.7% | 99% | 101% | 91.8% | 101% | 83.1% | 95.2% | 101% | 106% | 93% | 108% | 83.4% | 108% | 105% | 106% | 86.5% | 89.2% |
| C[C@@H](c1ccc2c(c1)[nH]c1ccc(Cl)cc12)c1nc2ccc(Cl)cc2[nH]1 | 90.1% | 97.2% | 74.2% | 91.7% | 92.1% | 84.4% | 95% | 76.6% | 85.4% | 99.8% | 106% | 75.5% | 80.6% | 58% | 85.6% | 79.6% | 99.7% | 16.6% | 49.4% |
| Oc1ccc(N=Nc2ccc(N=Nc3ccccc3)cc2)cc1 | 40.7% | 53.4% | 87.1% | 58.4% | 51.6% | 43.1% | 39.1% | 1.15% (active) | 6.08% (active) | 54.4% | 47.3% | 39.8% | 57.1% | 15.8% | 48.5% | 30.8% |  | 6.69% (active) | 4.57% (active) |
| Cc1c(Cc2ccccc2)c(=O)oc2c(C)c(OCC(=O)n3nc(C#N)cc3N)ccc12 | 103% | 95.6% | 81% | 98.9% | 106% | 89% | 103% | 99.1% | 96.7% | 106% | 98.9% | 97.7% | 102% | 75.6% | 123% | 93.6% | 126% | 99.6% | 98.5% |
